Hits are enriched below; roughly 2.5% of the tested compounds scored in any of these assays.
CRFR2-BP ag – CRF-BP/CRF-R2 complex agonism; HEK293 CRF-R2/CRF-BP, calcium dye fluorescence (FLIPR); percent of saturating CRF peptide response; activation, % at 13.2 µM; 350,000 compounds, 0.46% hits; AID 588473;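 active means activation of at least 50%, plus an integration ratio under a set limit after plate pattern correction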
TAG inh – inhibitors of triacylglycerol accumulation | H9c2 cells, Nile Red lipid (TAG) fluorescence; cells loaded with 200 µM oleic acid | inhibition, % at 12.5 µM | 230,000 compounds, 0.66% hits | AID 651582;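 active means pattern-corrected inhibition of lipid staining of at least 50% with the nuclear-stain viability signal not falling by more than 50%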
SKN-1 block – blocks SKN-1 activity in C. elegans; C. elegans VP596 Pgst-4::GFP/RFP ratio, acrylamide-induced, 24 h; inhibition, % at 21.8 µM; 360,000 compounds, 0.49% hits; AID 624304;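 active means interference check ratio from 0.5 to 1.5 plus GFP to RFP signal ratio inhibition reaching or exceeding a fixed threshold, cut at about 30% in these data, passing the limit was not always enough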
Cardio protect – modulators protecting cardiomyocytes from myocardial damage. AID 588492. H9c2 cardiomyocytes, H2O2 injury protection, ATPLite, 2 h. 360,000 compounds, 0.63% hits. protection from H2O2 cell death, % at 20 µM;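 active means compounds giving at least 50% protection of heart cells from peroxide-induced death in the single-dose screen, raw or plate-pattern-corrected value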
CRFBP-R2 block – CRF-BP/CRF-R2 complex antagonism; AID 588475; 350,000 compounds, 0.59% hits; inhibition, % at 11.8 µM; HEK293 CRF-R2/CRF-BP, CRF-induced calcium fluorescence;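 active means inhibition of the ligand-induced calcium signal above about 50% at the single tested concentration, limit read from the data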
hiPSC survival – enhancers of human iPSC single-cell survival; AID 602274; 360,000 compounds, 0.044% hits; survival enhancement, % at 20 µM; hiPSC single-cell survival, ATPlite luminescence; 100% = ROCK inhibitor wells, 0% = DMSO; in the data active means survival enhancement above about 18%;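 further: cells exposed to compounds for 16 hours before the ATP read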
Large screens that a line does not name were inactive.

CC(O)c1nc2ccccc2n1C/C=C/c1ccccc1 (stereo not drawn)	none
FC(F)(F)c1ccccc1Cc1c(-c2ccc(Cl)cc2)nc2c3ccccc3ccn12	none (no result: CRFR2-BP ag, TAG inh, Cardio protect, CRFBP-R2 block)
Cc1cccc(/N=C/c2c(O)cc(C)oc2=O)n1	none (no result: TAG inh)
Cc1cc(C(=O)N/N=C/c2cc([N+](=O)[O-])ccc2O)c2ccccc2n1	Cardio protect 56 (no result: TAG inh)
CCN1C(=O)C2C(c3ccccc3F)NC(Cc3ccc(O)cc3)(C(=O)OC)C2C1=O (stereo not drawn)	SKN-1 block 37
CC(C)NC(=O)Nc1ccc2c(c1)C(=O)N([C@@H](C)CO)C[C@H](C)[C@H](CN(C)S(=O)(=O)c1ccccc1)OCCCC[C@H](C)O2	none
O=C(Nc1ccccn1)C(=O)Nc1ccccn1	none
CN(C)c1ccc(N=Nc2ccc3ncccc3c2)cc1	SKN-1 block 59
CC1=CC(C)(C(Cl)(Cl)Cl)C(C)=CC1=NO (stereo not drawn)	CRFBP-R2 block 56.6
COc1cc(C(=O)Nc2nc(OC)c(-c3ccccc3)c(OC)n2)cc(OC)c1OC	Cardio protect 70.1 (no result: TAG inh)
CCCCCc1cc(=O)oc2c(C(CCN3CCCC(C)C3)c3ccc(N(C)C)cc3)c(OC)cc(OC)c12 (stereo not drawn)	TAG inh 107.4
Cc1ccc2c(c1)C(=O)CCCCC(=O)N2	none
Clc1ccc(CSc2nnnn2-c2ccc3c(c2)OCO3)c(Cl)c1	none
C(=N\N=C\c1cccs1)/c1cccs1	SKN-1 block 74
COc1ccc(NC(=O)NC(C(F)(F)F)C(F)(F)F)cc1	SKN-1 block 43
CCc1ccc(OCCOCC(O)CNC(C)(C)C)cc1 (stereo not drawn)	CRFR2-BP ag 57.6 (no result: TAG inh)
NC(=O)c1ccccc1N/C=C/C(=O)c1ccc(Cl)cc1	none
Cc1nnc(SCc2nnc(-c3ccccc3Br)o2)n1-c1ccccc1	none (no result: TAG inh)
Cc1ccc(C(=O)N/C(=C\c2cn(C)c3ccccc23)C(=O)NCCCN2CCOCC2)cc1	CRFBP-R2 block 101 (no result: TAG inh)
CC(OC(=O)c1cc2c(ccc3ccccc32)oc1=O)c1nc2ccccc2s1 (stereo not drawn)	Cardio protect 68.8 (no result: TAG inh)
CCCCNC(=O)C1(C)CCN1C(=O)Cc1cccc2ccccc12 (stereo not drawn)	none (no result: CRFR2-BP ag, CRFBP-R2 block)
N#Cc1cccc(NC(=O)Nc2cccs2)c1	CRFBP-R2 block 108 (no result: TAG inh)
CC12CCC(=O)C=C1CCC1C2C(=O)CC2(C)C1CCC2(O)C(=O)CO (stereo not drawn)	none
COc1ccccc1-c1noc2c1C(=O)N(Cc1cn(-c3ccccc3OC)nn1)CC2	none (no result: CRFR2-BP ag, TAG inh, Cardio protect, CRFBP-R2 block)
Cc1nnc2n(C3CCCCC3)c(=O)c3c4c(sc3n12)COC(C)(C)C4	hiPSC survival 21 (no result: TAG inh)
CN(C)CCCNc1ccc(-c2n[nH]c(=O)c3ccccc23)cc1[N+](=O)[O-]	Cardio protect 55.1
Cc1nc(-c2ccncc2)nc(NCCNc2ccc(C(F)(F)F)cn2)c1Cl	CRFBP-R2 block 117.6
COc1cc(C(=O)NCc2ccc3c(c2)OCO3)c([N+](=O)[O-])cc1OC	none (no result: TAG inh)
CN(C)c1ccc(/C=C/C(=O)c2cccnc2)cc1	CRFR2-BP ag 120.3
Cc1nn(C)cc1CN(C)C(=O)c1ccc(OC2CCN(Cc3ccccn3)CC2)cc1	CRFBP-R2 block 57 (no result: TAG inh)
CC(C)CC1OC(C(C)C)Cc2[nH]c(=S)[nH]c(=O)c21 (stereo not drawn)	none (no result: CRFR2-BP ag, TAG inh, Cardio protect, CRFBP-R2 block)
CC(/C=C1\SC(=S)N(NS(=O)(=O)c2ccccc2)C1=O)=C\c1ccccc1	CRFBP-R2 block 93
CCCc1cc2nnc(SCC(=O)N(C)C3CCCCC3)n2c(N)n1	SKN-1 block 43.5 (no result: TAG inh)
Cc1nc(C(=O)O)cc([N+](=O)[O-])c1C	none
COc1ccc(Nc2nc(N3CCCC3)nc(N3CCCC3)n2)c(OC)c1	none (no result: TAG inh)
COc1cccc2sc(NN)nc12	none
CC1(C(=O)NS(=O)(=O)C2CC2)CCCN(C(=O)c2cccs2)C1 (stereo not drawn)	none (no result: CRFR2-BP ag, CRFBP-R2 block)
COc1ccc(C)c2sc(NC(=O)c3cccc(N4C(=O)CCC4=O)c3)nc12	none
COc1cnn(-c2ccc(F)cc2)c(=O)c1Br	none
C[C@H](CO)N1C[C@H](C)[C@@H](CN(C)S(=O)(=O)c2ccc(F)cc2)Oc2ccc(NC(=O)Nc3ccc4c(c3)OCO4)cc2C1=O	Cardio protect 62.1
COC(=O)c1ccc(OCC(=O)Nc2ccccc2C(=O)NC2CC2)cc1	Cardio protect 56.8
CCSc1ncc(/C=N/Nc2ccccc2)n1C	SKN-1 block 45.0
c1cnc2ccc(-c3ccc4ncccc4c3)cc2c1	SKN-1 block 74 (no result: TAG inh)
CCn1cc([N+](=O)[O-])c(C(=O)N2N=C(c3ccc4ccccc4c3)CC2c2cc(Br)ccc2O)n1 (stereo not drawn)	TAG inh 56.5
Cc1ccc(N/C=C/C(=O)c2cccs2)cc1C	SKN-1 block 39.2 (no result: TAG inh)
COCCNC(=O)C1(C)CCCN(C(=O)c2c(F)ccc(C)c2F)C1 (stereo not drawn)	none (no result: CRFR2-BP ag, CRFBP-R2 block)
COc1cccc(/C=N/NC(=O)C(=O)N2CCCCCC2)c1O	none
COc1cc2ccccc2cc1C(=O)NNC(=O)c1ccccc1O	Cardio protect 52 (no result: CRFR2-BP ag, CRFBP-R2 block)
COC(=O)c1cccc(CC2(C)C(=O)Nc3cc(-c4ccccc4Cl)ccc32)c1 (stereo not drawn)	none (no result: CRFR2-BP ag, CRFBP-R2 block)
CCc1cccc(NC(=S)N(CCCN2CCOCC2)C(C)c2cc3cccc(OC)c3o2)c1 (stereo not drawn)	CRFBP-R2 block 76.5
O=C(N/N=C/c1ccccc1)c1n[nH]c2c1CCCC2	none
CCOc1ccccc1N(CC(=O)N1CCC(C(N)=O)CC1)S(=O)(=O)c1ccc(SC)cc1	CRFBP-R2 block 75
Oc1ccc(C2=Nn3c(nnc3-c3ccco3)SC2)cc1O	Cardio protect 69
COC(=O)/C(C#N)=C/c1c(N2CCN(c3ccccc3)CC2)nc2ccccn2c1=O	none (no result: TAG inh)
CC(=O)n1cc(N(C(=O)CCl)c2ccc([N+](=O)[O-])cc2)c2ccccc21	none
CCN(CC)CCC(c1cc(OC)c(OC)c(OC)c1)c1c(OC)cc(OC)c2c(C)cc(=O)oc12 (stereo not drawn)	SKN-1 block 39.9
CC(C)(C)c1ccc(-n2nc(C(N)=O)c(O)cc2=O)cc1	none
C#CCNC(=O)C[C@@H]1C[C@@]2(C(=O)OCC)CCCC=C2N(CCCCCCCC)C1=O	none (no result: CRFR2-BP ag, TAG inh, Cardio protect, CRFBP-R2 block)
COc1ccc(OC)c(/C=N/NC(=O)c2cc3c(OC)cc(OC)cc3[nH]2)c1	Cardio protect 51
COc1ccc2nc3cc(Cl)ccc3c(Nc3cc(C(C)C)c(O)cc3C)c2c1	none (no result: TAG inh)
COc1ccc(NC(=O)C(OC(=O)c2ccc([N+](=O)[O-])o2)c2ccccc2)cc1Cl (stereo not drawn)	Cardio protect 52.4 (no result: TAG inh)
N#C/C(=C\C=C\c1ccccc1[N+](=O)[O-])C(=O)NC1CCCCC1	none
Cn1c(-c2ccc(Br)o2)nc2cc(Br)ccc21	SKN-1 block 43

Bioassay records as filed in PubChem BioAssay.
